# Data reported in publication PMC7862700, “An all-to-all approach to the identification of sequence-specific readers for epigenetic DNA modifications on cytosine”.
# Legend:
# Test in all cases: DAPPL (digital affinity profiling via proximity ligation, sequencing); 10 mM Tris-HCl pH 7.5, 50 mM NaCl, 1 mM DTT, 4% glycerol, room temperature, 30 min; GST-TFs on glutathione beads, 16-mer random dsDNA library, 0.1% formaldehyde crosslink after washing; high values mean tight binding
# FEV = target: T1, FEV (Homo sapiens, UniProt Q99581 1-238); details: protein: recombinant; tags: N-terminal GST; dsDNA, one strand shown
# T1 sequence: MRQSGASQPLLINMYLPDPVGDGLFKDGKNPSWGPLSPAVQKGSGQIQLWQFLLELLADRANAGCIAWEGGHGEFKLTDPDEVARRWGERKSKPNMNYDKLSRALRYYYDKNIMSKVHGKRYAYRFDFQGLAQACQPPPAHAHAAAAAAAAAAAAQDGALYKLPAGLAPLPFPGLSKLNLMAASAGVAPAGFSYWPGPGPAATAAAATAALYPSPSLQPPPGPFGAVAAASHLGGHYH
# Procedure, shortened: (§1)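 Pools of DNA-barcoded human transcription factors, expressed in yeast as GST fusions on glutathione beads and combined with a tag-only sample, were incubated with 200 nmole of a 16-mer random double-stranded DNA library. Incubation took 30 min at room temperature in Tris/NaCl/DTT/glycerol buffer and was followed by washing, 0.1% formaldehyde crosslinking, proximity ligation (BsaI/T4 ligase, 1 h, 37 °C), PCR amplification and sequencing on an Illumina NextSeq500. Binding signal is the ratio of a hexamer's read frequency for a factor to its frequency for the tag-only sample.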
# ETV5 = ETV5 (Homo sapiens, UniProt P41161 1-510); details: protein: recombinant; tags: N-terminal GST; dsDNA, one strand shown
# Procedure, shortened: as §1
# HSF1 = HSF1 (Homo sapiens, UniProt Q00613 1-529); details: protein: recombinant; tags: N-terminal GST; chain copies: 3; dsDNA, one strand shown
# Procedure, shortened: as §1
# SPIC = target: T2, SPIC (Homo sapiens, UniProt Q8N5J4 1-248); details: protein: recombinant; tags: N-terminal GST; dsDNA, one strand shown
# T2 sequence: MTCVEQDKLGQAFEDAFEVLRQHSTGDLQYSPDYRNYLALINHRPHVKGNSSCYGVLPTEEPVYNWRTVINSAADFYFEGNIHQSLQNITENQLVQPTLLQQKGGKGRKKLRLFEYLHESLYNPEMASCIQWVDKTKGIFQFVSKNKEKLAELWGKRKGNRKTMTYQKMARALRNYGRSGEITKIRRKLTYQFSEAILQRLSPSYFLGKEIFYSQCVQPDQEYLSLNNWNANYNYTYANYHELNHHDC
# Procedure, shortened: as §1
# ELF4 = ELF4 (Homo sapiens, UniProt Q99607 1-663); details: protein: recombinant; tags: N-terminal GST; dsDNA, one strand shown
# Procedure, shortened: as §1
# ELK4 = target: T3, ELK4 (Homo sapiens, UniProt P28324-2 1-405); details: protein: recombinant; tags: N-terminal GST; dsDNA, one strand shown
# T3 sequence: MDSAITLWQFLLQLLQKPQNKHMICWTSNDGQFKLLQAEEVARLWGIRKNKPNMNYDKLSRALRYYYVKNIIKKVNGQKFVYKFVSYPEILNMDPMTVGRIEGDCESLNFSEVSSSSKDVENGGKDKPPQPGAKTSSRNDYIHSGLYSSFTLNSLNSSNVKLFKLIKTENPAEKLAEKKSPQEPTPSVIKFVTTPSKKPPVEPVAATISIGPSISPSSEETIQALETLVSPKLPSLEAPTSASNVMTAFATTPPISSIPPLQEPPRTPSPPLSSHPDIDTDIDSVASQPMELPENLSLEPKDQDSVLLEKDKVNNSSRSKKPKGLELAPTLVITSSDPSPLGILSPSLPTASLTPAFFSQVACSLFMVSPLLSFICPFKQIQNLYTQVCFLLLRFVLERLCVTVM
# Procedure, shortened: as §1
# ETV2 = target: T4, ETV2 (Homo sapiens, UniProt O00321 1-342); details: protein: recombinant; tags: N-terminal GST; dsDNA, one strand shown
# T4 sequence: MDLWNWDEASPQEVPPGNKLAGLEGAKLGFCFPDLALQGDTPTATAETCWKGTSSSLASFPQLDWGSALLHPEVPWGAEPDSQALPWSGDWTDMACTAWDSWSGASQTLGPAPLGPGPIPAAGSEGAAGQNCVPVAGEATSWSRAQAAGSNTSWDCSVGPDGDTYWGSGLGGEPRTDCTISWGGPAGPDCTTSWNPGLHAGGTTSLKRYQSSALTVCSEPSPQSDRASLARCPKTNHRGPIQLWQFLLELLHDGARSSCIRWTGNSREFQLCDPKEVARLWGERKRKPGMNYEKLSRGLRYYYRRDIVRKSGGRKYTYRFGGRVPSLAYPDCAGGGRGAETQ
# Procedure, shortened: as §1
# ELF3 = target: T5, ELF3 (Homo sapiens, UniProt P78545 1-371); details: protein: recombinant; tags: N-terminal GST; dsDNA, one strand shown
# T5 sequence: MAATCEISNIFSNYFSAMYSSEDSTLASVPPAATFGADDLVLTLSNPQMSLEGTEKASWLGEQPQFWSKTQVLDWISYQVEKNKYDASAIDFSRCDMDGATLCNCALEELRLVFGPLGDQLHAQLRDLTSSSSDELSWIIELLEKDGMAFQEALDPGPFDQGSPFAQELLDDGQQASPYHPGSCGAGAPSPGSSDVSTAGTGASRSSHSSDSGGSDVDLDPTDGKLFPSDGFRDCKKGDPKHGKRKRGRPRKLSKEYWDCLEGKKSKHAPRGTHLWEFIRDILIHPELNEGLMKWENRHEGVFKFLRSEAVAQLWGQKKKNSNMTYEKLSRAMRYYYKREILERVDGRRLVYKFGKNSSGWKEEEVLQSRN
# Procedure, shortened: as §1
# CRX = CRX (Homo sapiens, UniProt O43186 1-299); details: protein: recombinant; tags: N-terminal GST; dsDNA, one strand shown
# Procedure, shortened: as §1
# ETV1 = ETV1 (Homo sapiens, UniProt P50549 1-477); details: protein: recombinant; tags: N-terminal GST; dsDNA, one strand shown
# Procedure, shortened: as §1
# ERF = target: T6, ERF (Homo sapiens, UniProt P50548 1-548); details: protein: recombinant; tags: N-terminal GST; dsDNA, one strand shown
# T6 sequence: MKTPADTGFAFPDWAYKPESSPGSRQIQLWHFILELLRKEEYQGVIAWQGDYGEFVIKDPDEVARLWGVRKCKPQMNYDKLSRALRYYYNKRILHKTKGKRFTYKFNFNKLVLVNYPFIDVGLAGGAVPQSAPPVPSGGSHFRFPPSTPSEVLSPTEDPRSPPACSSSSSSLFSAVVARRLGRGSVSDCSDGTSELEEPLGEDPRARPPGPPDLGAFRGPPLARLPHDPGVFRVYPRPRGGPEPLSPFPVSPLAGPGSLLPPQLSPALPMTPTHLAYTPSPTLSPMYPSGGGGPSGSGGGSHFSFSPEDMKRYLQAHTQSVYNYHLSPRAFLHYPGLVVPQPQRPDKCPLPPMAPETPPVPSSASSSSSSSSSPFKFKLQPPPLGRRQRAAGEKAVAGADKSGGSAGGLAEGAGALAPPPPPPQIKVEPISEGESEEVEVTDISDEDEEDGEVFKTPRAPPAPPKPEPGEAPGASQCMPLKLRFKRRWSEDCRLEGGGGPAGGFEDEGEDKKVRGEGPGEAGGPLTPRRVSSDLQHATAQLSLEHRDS
# Procedure, shortened: as §1
# ETV3L = target: T7, ETV3L (Homo sapiens, UniProt Q6ZN32 1-361); details: protein: recombinant; tags: N-terminal GST; dsDNA, one strand shown
# T7 sequence: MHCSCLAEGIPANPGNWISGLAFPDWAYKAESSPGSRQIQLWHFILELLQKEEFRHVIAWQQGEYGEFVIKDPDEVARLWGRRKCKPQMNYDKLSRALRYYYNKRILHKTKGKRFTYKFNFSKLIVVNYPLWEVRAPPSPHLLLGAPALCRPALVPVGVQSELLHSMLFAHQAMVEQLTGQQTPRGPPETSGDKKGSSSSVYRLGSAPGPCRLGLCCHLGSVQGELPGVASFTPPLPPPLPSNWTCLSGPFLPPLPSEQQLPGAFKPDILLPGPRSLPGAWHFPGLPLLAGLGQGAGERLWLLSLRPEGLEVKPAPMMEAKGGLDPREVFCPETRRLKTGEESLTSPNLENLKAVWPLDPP
# Procedure, shortened: as §1
# ETS2 = target: T8, ETS2 (Homo sapiens, UniProt P15036 1-469); details: protein: recombinant; tags: N-terminal GST; dsDNA, one strand shown
# T8 sequence: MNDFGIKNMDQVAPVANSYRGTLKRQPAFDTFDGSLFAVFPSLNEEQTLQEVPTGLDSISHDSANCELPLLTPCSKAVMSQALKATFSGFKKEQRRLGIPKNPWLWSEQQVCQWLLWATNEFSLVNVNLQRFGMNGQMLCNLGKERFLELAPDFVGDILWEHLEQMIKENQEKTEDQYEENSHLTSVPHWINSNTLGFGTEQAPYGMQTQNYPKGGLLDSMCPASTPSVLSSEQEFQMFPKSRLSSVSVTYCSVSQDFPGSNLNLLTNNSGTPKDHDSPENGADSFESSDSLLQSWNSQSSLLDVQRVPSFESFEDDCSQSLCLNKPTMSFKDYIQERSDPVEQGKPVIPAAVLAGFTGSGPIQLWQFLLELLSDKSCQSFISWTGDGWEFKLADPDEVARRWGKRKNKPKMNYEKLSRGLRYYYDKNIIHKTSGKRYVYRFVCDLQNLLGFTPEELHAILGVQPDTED
# Procedure, shortened: as §1
# SPDEF = target: T9, SPDEF (Homo sapiens, UniProt O95238 1-335); details: protein: recombinant; tags: N-terminal GST; dsDNA, one strand shown
# T9 sequence: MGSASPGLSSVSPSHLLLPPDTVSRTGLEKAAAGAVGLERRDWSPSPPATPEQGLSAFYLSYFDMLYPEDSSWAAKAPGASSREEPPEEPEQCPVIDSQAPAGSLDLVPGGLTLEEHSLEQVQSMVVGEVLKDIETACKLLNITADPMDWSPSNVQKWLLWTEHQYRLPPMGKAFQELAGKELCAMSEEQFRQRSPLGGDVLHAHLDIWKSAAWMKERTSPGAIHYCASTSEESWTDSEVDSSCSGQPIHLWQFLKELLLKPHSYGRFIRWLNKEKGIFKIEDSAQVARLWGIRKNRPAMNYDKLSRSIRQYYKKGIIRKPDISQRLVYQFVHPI
# Procedure, shortened: as §1
# ETV7 = target: T10, ETV7 (Homo sapiens, UniProt Q9Y603 1-341); details: protein: recombinant; tags: N-terminal GST; dsDNA, one strand shown
# T10 sequence: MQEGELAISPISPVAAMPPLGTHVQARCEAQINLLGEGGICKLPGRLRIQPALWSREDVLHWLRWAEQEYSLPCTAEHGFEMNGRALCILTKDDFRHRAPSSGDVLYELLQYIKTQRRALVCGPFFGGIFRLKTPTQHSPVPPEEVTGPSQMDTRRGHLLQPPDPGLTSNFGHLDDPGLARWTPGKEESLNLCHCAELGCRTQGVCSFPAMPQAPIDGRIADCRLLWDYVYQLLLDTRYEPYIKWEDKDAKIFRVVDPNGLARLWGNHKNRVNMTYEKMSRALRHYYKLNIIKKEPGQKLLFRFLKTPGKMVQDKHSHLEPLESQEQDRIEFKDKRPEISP
# Procedure, shortened: as §1
# ELF5 = target: T11, ELF5 (Homo sapiens, UniProt Q9UKW6-2 1-255); details: protein: recombinant; tags: N-terminal GST; dsDNA, one strand shown
# T11 sequence: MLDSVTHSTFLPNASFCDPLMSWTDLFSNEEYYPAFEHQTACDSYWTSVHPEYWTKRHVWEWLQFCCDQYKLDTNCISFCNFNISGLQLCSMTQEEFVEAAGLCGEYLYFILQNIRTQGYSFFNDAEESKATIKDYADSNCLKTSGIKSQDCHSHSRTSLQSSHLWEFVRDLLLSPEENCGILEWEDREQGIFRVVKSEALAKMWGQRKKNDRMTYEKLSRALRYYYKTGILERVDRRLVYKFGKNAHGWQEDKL
# Procedure, shortened: as §1
# ETV3 = target: T12, ETV3 (Homo sapiens, UniProt P41162-2 1-143); details: protein: recombinant; tags: N-terminal GST; dsDNA, one strand shown
# T12 sequence: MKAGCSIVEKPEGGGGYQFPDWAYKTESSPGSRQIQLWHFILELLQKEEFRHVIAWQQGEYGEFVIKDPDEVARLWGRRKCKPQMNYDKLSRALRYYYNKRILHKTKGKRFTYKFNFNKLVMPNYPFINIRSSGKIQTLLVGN
# Procedure, shortened: as §1
# ETV6 = ETV6 (Homo sapiens, UniProt P41212 1-452); details: protein: recombinant; tags: N-terminal GST; dsDNA, one strand shown
# Procedure, shortened: as §1
# Sequence of HSF1 (Q00613 whole entry): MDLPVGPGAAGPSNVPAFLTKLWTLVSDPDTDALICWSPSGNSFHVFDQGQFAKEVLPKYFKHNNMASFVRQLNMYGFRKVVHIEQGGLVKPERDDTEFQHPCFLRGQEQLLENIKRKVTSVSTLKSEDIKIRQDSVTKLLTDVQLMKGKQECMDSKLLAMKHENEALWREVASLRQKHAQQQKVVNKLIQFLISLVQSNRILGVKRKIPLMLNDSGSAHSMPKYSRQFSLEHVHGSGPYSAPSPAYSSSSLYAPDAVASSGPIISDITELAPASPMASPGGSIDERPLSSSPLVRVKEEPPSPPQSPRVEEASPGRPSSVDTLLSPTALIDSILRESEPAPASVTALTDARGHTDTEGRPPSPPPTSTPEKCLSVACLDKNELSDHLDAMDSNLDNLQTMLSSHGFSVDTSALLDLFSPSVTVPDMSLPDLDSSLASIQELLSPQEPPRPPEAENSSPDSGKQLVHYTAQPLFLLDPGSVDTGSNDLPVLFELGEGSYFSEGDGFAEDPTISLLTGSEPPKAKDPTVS
# Sequence of ELF4 (Q99607 whole entry): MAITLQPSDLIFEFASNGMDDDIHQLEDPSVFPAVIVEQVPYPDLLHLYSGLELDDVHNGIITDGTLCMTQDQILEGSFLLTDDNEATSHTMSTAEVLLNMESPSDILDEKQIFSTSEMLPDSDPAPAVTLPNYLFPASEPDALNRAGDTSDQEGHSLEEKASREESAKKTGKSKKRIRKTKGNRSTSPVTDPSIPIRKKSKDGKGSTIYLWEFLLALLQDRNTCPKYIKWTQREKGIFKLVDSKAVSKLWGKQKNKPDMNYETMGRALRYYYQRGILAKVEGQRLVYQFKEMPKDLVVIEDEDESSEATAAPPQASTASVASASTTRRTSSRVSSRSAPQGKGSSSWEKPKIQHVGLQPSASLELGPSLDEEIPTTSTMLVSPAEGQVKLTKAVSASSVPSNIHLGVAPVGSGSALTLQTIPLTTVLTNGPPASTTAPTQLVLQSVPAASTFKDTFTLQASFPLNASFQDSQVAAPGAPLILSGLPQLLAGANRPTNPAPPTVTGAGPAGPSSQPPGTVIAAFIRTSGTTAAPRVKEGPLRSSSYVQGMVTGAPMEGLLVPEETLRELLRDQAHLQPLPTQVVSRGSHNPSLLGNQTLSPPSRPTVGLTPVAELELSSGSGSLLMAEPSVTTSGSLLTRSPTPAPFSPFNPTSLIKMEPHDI
# Sequence of CRX (O43186 whole entry): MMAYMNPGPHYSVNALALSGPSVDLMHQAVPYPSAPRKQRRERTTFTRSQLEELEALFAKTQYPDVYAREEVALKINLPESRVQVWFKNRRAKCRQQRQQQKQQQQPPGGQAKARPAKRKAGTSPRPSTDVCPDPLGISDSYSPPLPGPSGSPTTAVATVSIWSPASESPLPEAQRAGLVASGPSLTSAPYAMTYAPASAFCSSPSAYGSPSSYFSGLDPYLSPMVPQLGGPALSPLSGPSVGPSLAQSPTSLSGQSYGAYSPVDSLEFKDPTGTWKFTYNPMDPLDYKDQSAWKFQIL
# Sequence of ETV1 (P50549 whole entry): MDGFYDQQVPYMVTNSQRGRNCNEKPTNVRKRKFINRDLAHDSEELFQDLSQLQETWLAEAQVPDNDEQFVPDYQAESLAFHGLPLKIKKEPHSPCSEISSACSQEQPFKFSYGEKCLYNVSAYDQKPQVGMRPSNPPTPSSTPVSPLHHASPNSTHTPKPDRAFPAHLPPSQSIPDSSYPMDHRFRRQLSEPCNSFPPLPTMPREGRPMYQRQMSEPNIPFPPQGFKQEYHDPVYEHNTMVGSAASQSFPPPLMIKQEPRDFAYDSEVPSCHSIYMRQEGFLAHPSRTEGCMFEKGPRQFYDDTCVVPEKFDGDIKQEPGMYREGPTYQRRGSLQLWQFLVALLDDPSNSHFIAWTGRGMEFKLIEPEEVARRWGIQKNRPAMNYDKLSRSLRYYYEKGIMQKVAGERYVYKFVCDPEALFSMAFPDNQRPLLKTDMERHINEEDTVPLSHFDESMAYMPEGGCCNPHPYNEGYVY
# Sequence of ETV5 (P41161 whole entry): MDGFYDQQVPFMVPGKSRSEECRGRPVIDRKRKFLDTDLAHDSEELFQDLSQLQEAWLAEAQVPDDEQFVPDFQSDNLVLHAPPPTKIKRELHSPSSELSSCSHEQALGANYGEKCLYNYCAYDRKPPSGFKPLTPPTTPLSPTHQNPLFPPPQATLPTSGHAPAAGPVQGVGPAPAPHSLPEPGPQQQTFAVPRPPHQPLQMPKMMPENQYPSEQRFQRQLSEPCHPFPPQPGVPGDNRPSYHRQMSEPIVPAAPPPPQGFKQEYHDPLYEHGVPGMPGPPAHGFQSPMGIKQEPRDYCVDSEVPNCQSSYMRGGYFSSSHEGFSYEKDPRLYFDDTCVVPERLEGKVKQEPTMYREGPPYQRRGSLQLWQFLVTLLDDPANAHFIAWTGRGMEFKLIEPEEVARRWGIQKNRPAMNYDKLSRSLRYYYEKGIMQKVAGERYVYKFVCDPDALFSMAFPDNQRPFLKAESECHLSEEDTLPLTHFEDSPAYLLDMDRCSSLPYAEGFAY
# Sequence of ETV6 (P41212 whole entry): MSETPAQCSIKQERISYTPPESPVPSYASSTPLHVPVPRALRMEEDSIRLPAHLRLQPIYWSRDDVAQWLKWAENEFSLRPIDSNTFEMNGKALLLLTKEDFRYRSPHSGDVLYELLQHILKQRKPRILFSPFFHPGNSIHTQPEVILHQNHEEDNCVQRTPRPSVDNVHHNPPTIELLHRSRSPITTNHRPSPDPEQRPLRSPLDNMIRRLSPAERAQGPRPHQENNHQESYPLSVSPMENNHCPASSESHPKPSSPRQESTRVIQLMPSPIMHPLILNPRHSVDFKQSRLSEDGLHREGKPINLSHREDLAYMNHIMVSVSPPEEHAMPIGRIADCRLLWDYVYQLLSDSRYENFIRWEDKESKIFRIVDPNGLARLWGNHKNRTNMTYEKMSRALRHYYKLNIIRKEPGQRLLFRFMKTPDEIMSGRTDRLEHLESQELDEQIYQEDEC
sequence,measurement,setting,value
TATTAT,binding signal,FEV,"1.12 fold enrichment (6-mer frequency, TF over GST control)"
same,binding signal,ETV5,"1.3 fold enrichment (6-mer frequency, TF over GST control)"
same,binding signal,HSF1,"1.69 fold enrichment (6-mer frequency, TF over GST control)"
same,binding signal,SPIC,"1.35 fold enrichment (6-mer frequency, TF over GST control)"
same,binding signal,ELF4,"1.27 fold enrichment (6-mer frequency, TF over GST control)"
same,binding signal,ELK4,"1.35 fold enrichment (6-mer frequency, TF over GST control)"
same,binding signal,ETV2,"1.32 fold enrichment (6-mer frequency, TF over GST control)"
same,binding signal,ELF3,"1.3 fold enrichment (6-mer frequency, TF over GST control)"
same,binding signal,CRX,"2.4 fold enrichment (6-mer frequency, TF over GST control)"
same,binding signal,ETV1,"1.26 fold enrichment (6-mer frequency, TF over GST control)"
same,binding signal,ERF,"1.19 fold enrichment (6-mer frequency, TF over GST control)"
same,binding signal,ETV3L,"1.24 fold enrichment (6-mer frequency, TF over GST control)"
same,binding signal,ETS2,"1.16 fold enrichment (6-mer frequency, TF over GST control)"
same,binding signal,SPDEF,"1.29 fold enrichment (6-mer frequency, TF over GST control)"
same,binding signal,ETV7,"1.28 fold enrichment (6-mer frequency, TF over GST control)"
same,binding signal,ELF5,"1.2 fold enrichment (6-mer frequency, TF over GST control)"
same,binding signal,ETV3,"1.27 fold enrichment (6-mer frequency, TF over GST control)"
same,binding signal,ETV6,"1.3 fold enrichment (6-mer frequency, TF over GST control)"
